# An excerpt weighted towards active compounds, which were near 11% of everything screened.
# BAZ2B inh = blocks human BAZ2B; Q9UIF8; AlphaScreen BAZ2B-H3K14Ac peptide displacement; Potency, µM (doses to about 114 µM), inactives show at the top dose activity change, negative = inhibition, hits mostly inhibitors; 4.4% of 360,000 active; AID 504333; also: % is scaled to controls: 0 for no effect and ±100 for the full control effect; nearly all actives have a fitted effect of over 60% in size
#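 AlphaScreen displacement: compounds (up to 110uM) incubated 30 min at room temperature with a preformed 50 nM BAZ2B/50 nM biotinylated H3K14Ac peptide complex in PBS pH 7.4 with Tween-20. Donor and acceptor beads at 10 ug/mL final added, 20 min light-protected before reading.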
# L3MBTL1 block = blocks human L3MBTL1; AlphaScreen L3MBTL1–H3K9me1 peptide binding; 0.66% of 230,000 active; Q9Y468; AID 485360; Potency, µM (doses to about 57.1 µM), for the others: top-dose activity, negative = inhibition, usual class: inhibitors; also: % is scaled to controls: 0 for no effect and ±100 for the full control effect; nearly all actives have a fitted effect of over 60% in size
#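 Displacement of a biotinylated histone H3(1-15) peptide monomethylated at Lys9 (75 nM) from L3MBTL1 (50 nM) was measured by AlphaScreen after a 30 min room-temperature compound incubation; cefsulodin titration served as intraplate control.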
# JMJD2A Tudor inh = blocks the human JMJD2A Tudor domain | AlphaScreen JMJD2A-Tudor / H3K4me3 peptide binding | 4.4% of 390,000 active | Potency, µM (titrated, usually from 114 µM), inactives show at the highest dose activity change, negative = inhibition, actives largely listed as inhibitors | O75164; also: % is scaled to controls: 0 for no effect and ±100 for the full control effect; nearly all actives have a fitted effect of over 50% in size
# G9a block = inhibitors of human histone lysine methyltransferase G9a; G9a H3K9 monomethylation, AlphaScreen, 2 h; AID 504332; 8.8% of 350,000 active; Potency, µM (top dose mostly 102 µM), for inactives: top-dose activity, negative = inhibition, usual class: inhibitors; also: % is scaled to controls: 0 for no effect and ±100 for the full control effect; nearly all actives have a fitted effect of over 75% in size
# Target sequence (Q96KQ7 913-1193 limits assumed): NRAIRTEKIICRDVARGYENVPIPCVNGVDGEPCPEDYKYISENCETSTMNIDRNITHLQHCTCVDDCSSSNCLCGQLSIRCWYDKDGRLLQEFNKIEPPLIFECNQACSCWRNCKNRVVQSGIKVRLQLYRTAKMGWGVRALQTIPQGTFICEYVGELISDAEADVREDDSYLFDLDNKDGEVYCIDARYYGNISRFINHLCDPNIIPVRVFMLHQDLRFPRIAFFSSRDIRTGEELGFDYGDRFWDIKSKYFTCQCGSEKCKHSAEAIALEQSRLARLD
#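 Using a bead-based AlphaScreen, monomethylated H3K9 product from 2 h room-temperature reactions (G9a 20 nM, peptide 500 nM, SAM 20 uM) was detected with 0.5 ug/mL rabbit anti-H3K9me1 antibody.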
# HP1b chromo inh = HP1-beta chromodomain-methylated histone interaction inhibition; P83916; 0.56% of 390,000 active; Potency, µM (series often up to 114 µM), without a hit: at the highest dose activity change, negative = inhibition, actives largely listed as inhibitors; AID 540317; AlphaScreen HP1-beta / biotin-H3K9me3 peptide binding; also: nearly all actives have a fitted effect of over 70% in size
# Target sequence (P83916 whole entry, looked up): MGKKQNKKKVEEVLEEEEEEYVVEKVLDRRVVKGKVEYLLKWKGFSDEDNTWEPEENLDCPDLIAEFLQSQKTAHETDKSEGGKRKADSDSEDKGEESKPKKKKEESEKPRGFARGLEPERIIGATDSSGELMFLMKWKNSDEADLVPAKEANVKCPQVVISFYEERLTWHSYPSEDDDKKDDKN
#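 Compound inhibition of the preformed complex between 50 nM HP1-beta and 50 nM biotinylated H3K9me3 peptide was read by AlphaScreen. Buffer was PBS pH 7.4 with 0.01% Tween-20. Incubations ran 30 min at room temperature, with 10 ug/mL donor/acceptor beads.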
# Starred values were filed as active, the others as inactive; ? = inconclusive; nt = not tested or not shown; [ ] = remark or other dose. Calls follow the shape of the dose curve; as a rule, active = well fitted inhibition curve with a large enough effect; inconclusive = small, poorly fitted or top-dose-only effect; inactive = no such curve, though single readings can be large or run the other way. Potency is read from the fitted curve at half-maximal effect.
SMILES,BAZ2B inh,L3MBTL1 block,JMJD2A Tudor inh,G9a block,HP1b chromo inh
O=[N+]([O-])c1ccc(N2CCN(CCO)CC2)c2ncccc12,0%,5%,-6%,-8%[59 µM],26%
COc1cc(NC(=O)c2cc(-c3cccc(Cl)c3)on2)c(OC)cc1Cl,-7%,nt,-3%,-9%[59 µM],13%
Cc1ccc(NC(=S)N(CCN2CCCCC2)Cc2ccco2)cc1Cl,-32%,nt,-31%,50µM*,-14%
COc1ccc(CN2CCC(Cc3ccccc3)CC2)cc1OC,?,-5%,20µM*,50µM*,?
CCCCNC(=O)CCn1c(=O)c2ccccc2n(CC(=O)Nc2ccccc2OCC)c1=O,6%,6%,20%,7%[12.7 µM],29%
CN(C)c1ccc(NC(=S)c2ccc3ccccc3n2)cc1,2.5µM*,nt,-12%,2µM*,41%
COc1ccc(NC(=O)CSCC(=O)N(C)CC(=O)Nc2cccc3ccccc23)cc1,1%,-10%,-7%,?,22%
COc1cccc(Cn2ncc3c4sc(Br)cc4n(C)c3c2=O)c1,-16%,7%,nt,0%[12.7 µM],nt
CC(C)Oc1ccc(CNC(=O)c2ccc(CS(=O)Cc3ccccc3Cl)o2)cc1 (stereo not drawn),-18%,nt,-21%,-36%[59 µM],34%
Cc1ccc(NC2=C(NC(=O)c3ccccc3)C(=O)c3ccccc3C2=O)cc1Cl,14µM*,?,14µM*,2.2µM*,45µM*
Cc1ccc(C)c(N2CCN(S(=O)(=O)c3cc(C(=O)Nc4ccc(Oc5ccccc5)cc4)ccc3F)CC2)c1,-9%,nt,-20%,-7%[59 µM],16%
Cc1cccc(-c2noc(-c3cccnc3NCc3ccco3)n2)c1,-11%,nt,-16%,-34%[59 µM],35%
CCOc1ccc(C(=O)N2CC(=O)Nc3ccc(C)cc3C2c2ccc(F)cc2)cc1OCC (stereo not drawn),-15%,nt,-26%,-15%[59 µM],9%
CCOc1ccccc1CNC(=O)C1CCN(C(=O)N2CC(CC)Oc3ccc(C)cc32)CC1 (stereo not drawn),?,nt,-29%,-50%[59 µM],18%
COc1ccc(-c2nc(CN3CCN(Cc4ccccc4)CC3)c(C)o2)cc1,?,-7%,-33%,nt,1%
Cc1[nH]n(-c2ccccc2)c(=O)c1Sc1ccc(Cl)cc1,-33%,-9%,-20%,?,14%
CCCNC(=O)Cn1cnc2sc(C(=O)NCCCN3CCOCC3)c(C)c2c1=O,-13%,nt,-2%,nt,61%
CC(C)COP(=O)(c1ccc(N(C)C)cc1)C(O)c1ccccn1 (stereo not drawn),nt,-2%,1.3µM*,3.5µM*,27%
CCOc1cc(/C=C2/C(=O)N(c3ccccc3)N=C2C)ccc1OC(=O)c1ccco1,45µM*,-29%,56µM*,?,-21%
N#CC1(NC(=O)CN2C(=O)c3ccc([N+](=O)[O-])cc3C2=O)CCCCC1,6%,8%,4%,?,16%
CN1CCc2nc(SCC(=O)Nc3ccc(F)cc3)c(C#N)cc2C1,-3%,-8%,nt,6.3µM*,nt
O=C(Nc1ccc(S(=O)(=O)Nc2ncccn2)cc1)c1ccccc1NS(=O)(=O)c1ccc(Cl)cc1,-4%,nt,-14%,2%[12.7 µM],24%
OC(COc1ccccc1Cl)CN1CCN(CC(O)COc2ccccc2Cl)CC1 (stereo not drawn),-32%,-8%,-14%,-45%[59 µM],-23%
O=C(Nc1nc2c(s1)CN(Cc1ccccc1)CC2)C1CCC1,?,-7%,-23%,45µM*,14%
COCCNC(=O)/C(C#N)=C/c1c(N2CCN(c3ccc(OC)cc3)CC2)nc2c(C)cccn2c1=O,40µM*,nt,50µM*,28µM*,-13%
SMILES,BAZ2B inh,L3MBTL1 block,JMJD2A Tudor inh,G9a block,HP1b chromo inh
O=C(CSc1nc2ccc(NC(=O)c3ccccc3C(=O)O)cc2s1)Nc1c(Cl)cccc1Cl,?,nt,-26%,71µM*,-6%
O=C(O)c1ccc(N2C(=O)/C(=C/c3ccc(-c4ccc([N+](=O)[O-])cc4)o3)C=C2c2ccccc2)cc1,11µM*,-26%,7.9µM*,5.6µM*,14µM*
COc1ccc(C(=O)Nc2nc(-c3ccccn3)cs2)cc1S(=O)(=O)N1CCOCC1,nt,?,25µM*,nt,-12%
COc1ccccc1NC(c1ccc(Cl)cc1)c1nnc(-c2cccc(F)c2)o1 (stereo not drawn),-24%,nt,-8%,-36%[59 µM],20%
Fc1ccc(CN2CCCCCCC2)c(F)c1,50µM*,-1%,3.2µM*,?,?
Cc1cc(C)c(NC(=O)Cn2ccn(-c3cccc(Cl)c3)c(=O)c2=O)c(C)c1,55%,nt,54%,28%[59 µM],95%
COc1cc2c(cc1OC)CN(CC(=O)Nc1ccccc1C(=O)NCc1ccccc1)CC2,?,nt,-30%,14%,8%
C=CC[C@H](N)C(=O)O,nt,nt,nt,1%[59 µM],nt
CCCN1C(=O)N(C)C(N(O)C(=O)NC)C1(C)C (stereo not drawn),0%,-5%,-5%,29%,41%
O=C(O)/C=C/C(=O)NCc1ccccc1,-3%,10%,-8%,?,49%
CCOC(=O)c1c(NC(=O)C2CCCO2)sc(C(=O)OC(C)(C)C)c1C (stereo not drawn),6%,nt,?,3.5µM*,?
Cc1cc(/C=C2/C(=N)N3C(=NC2=O)SN=C3S(C)(=O)=O)c(C)n1-c1ccc(F)cc1,nt,nt,-24%,40µM*,16%
COc1ccc(-c2sc(Nc3ccccc3)n[n+]2-c2ccc(F)cc2)cc1Br,-12%,-3%,?,?,7%
O=C(NCc1ccco1)c1ccc(C(=O)NCc2ccco2)cc1,nt,nt,-24%,nt,6%
CC12CCC(C/C1=N\N=C1\NC(=O)/C(=C\c3cccc(Br)c3)S1)C2(C)C (stereo not drawn),-28%,-7%,?,1.3µM*,-14%
CCCn1c2ccc(C)cc2c2n[nH]c(=S)nc21,-36%,nt,-25%,?,26%
O=C(Nc1ccc2oc(-c3cccnc3)nc2c1)c1ccc2c(c1)OCCO2,79µM*,-2%,89µM*,14µM*,-3%
COc1ccc(OC)c(CNc2ccc([N+](=O)[O-])cc2C)c1,?,nt,28µM*,?,?
Cc1ccc(CNC(=O)c2sc3ccc(S(=O)(=O)N4CCCCC4)cc3c2N)cc1,0%,-6%,nt,45µM*,nt
COc1ccc(/C=C/c2nc3ccccc3n2C)cc1,7%,nt,36%,18%[59 µM],76%
COc1ccc(-c2n[nH]c(=S)n2C2CCCCC2)cc1,-7%,2%,7.1µM*,2.5µM*,17%
C[n+]1ccccc1/C=C/c1ccc(C#N)cc1,45µM*,-7%[2.29 µM],22µM*,7%[0.501 µM],?
CC(C)OCCCn1c(=O)c2ccccc2n2c(-c3ccc(F)cc3)nnc12,?,nt,?,28µM*,-1%
COc1cccc(-n2c(SCC(=O)Nc3cc(C)on3)nc3c([nH]c4ccccc43)c2=O)c1,-21%,3%,-17%,40µM*,37%
Clc1cccc(-n2ncc3c(NC4CCCCC4)ncnc32)c1,30%,nt,13%,18%[59 µM],98%
Cc1ccccc1-n1c(C)cc(/C=C2/C(=N)N3C(c4ccccc4)=CSC3=NC2=O)c1C,-7%,-10%,-28%,?,-1%

# Source: PubChem
